SENP7 block: SENP7 protease inhibition | recombinant SENP7, Z-RLRGG-aminoluciferin luminescence, 40 min | 330,000 compounds, 1.5% hits | inhibition, % at 5 µM | Q9BQF6;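 active = inhibition above about 50% at the single test dose, limit read from the data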
Target sequence (Q9BQF6 706-1050 limits assumed): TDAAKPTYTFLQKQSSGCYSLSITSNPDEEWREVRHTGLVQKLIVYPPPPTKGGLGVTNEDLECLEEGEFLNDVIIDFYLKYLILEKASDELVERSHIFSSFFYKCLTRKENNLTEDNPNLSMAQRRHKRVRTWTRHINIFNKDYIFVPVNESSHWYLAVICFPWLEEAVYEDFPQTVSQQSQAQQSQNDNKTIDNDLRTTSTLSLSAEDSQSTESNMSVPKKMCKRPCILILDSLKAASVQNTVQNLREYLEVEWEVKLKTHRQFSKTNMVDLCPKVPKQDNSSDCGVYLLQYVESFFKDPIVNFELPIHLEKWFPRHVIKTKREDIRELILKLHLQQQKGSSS
SENP6 block: SENP6 protease inhibition; AID 2599; inhibition, % at 10 µM; Recombinant SENP6 catalytic domain, aminoluciferin luminescence; 330,000 compounds, 1.8% hits;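 active = inhibition above about 50% at the single tested dose, limit read from the data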
SENP8 block-1: blocks human SENP8 cleavage of Nedd8 substrate. Q96LD8. recombinant SENP8, Nedd8 substrate fluorescence. inhibition, % at 20 µM. 360,000 compounds, 0.64% hits. AID 602440; in the data active = inhibition mostly above about 40%, no sharp cut-off; inactive = mostly below about 27%
HSP90 refold inh: HSP90 refolding inhibition in rabbit reticulocyte lysate. luciferase refolding luminescence, 3 h. inhibition, % at 5.6 µM. AID 1789. 290,000 compounds, 0.91% hits;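 active = inhibition above the screen-wide mean plus 3 SD, computed separately per campaign, cut at about 16% in these data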;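 note: inhibitors lower the luminescence because luciferase stays unfolded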
SENP8 block-2: blocks the human protease SENP8; inhibition, % at 10 µM; 330,000 compounds, 1.2% hits; purified SENP8, Z-RLRGG-aminoluciferin cleavage, luminescence; Q96LD8; in the data active = inhibition above about 50%
HSP90 inh confirm: confirmation of HSP90 inhibitors. shares compounds with HSP90 refold inh. rabbit reticulocyte lysate, luciferase refolding luminescence, 3 h. inhibition, % at 5.9 µM. 2,300 compounds, 64% hits; in the data active = inhibition above about 18%
luciferase ctr: blocks native firefly luciferase in HSP90 counter-screen; inhibition, % at 5.9 µM; 2,300 compounds, 48% hits; shares compounds with HSP90 refold inh; purified native firefly luciferase, luminescence;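 active = inhibition above the mean inhibition of all tested sample wells plus 3 SD, cut at about 10% in these data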
Of the large screens only hits and unclear results are named; the others gave an inactive call (follow-up assays come after a bar, where shown). Rows were chosen to be rich in hits. Some 2.7% of all compounds tested hit in one or more screens of this group.

Cn1c2ccccc2c(=O)c2ccc(C#CC3(O)CCCCC3)cc21	HSP90 refold inh 59 | HSP90 inh confirm 66 | luciferase ctr 65
CN1CCN(C(=O)c2cccc(-c3cc(O)c4ncccc4c3)c2)CC1	none (no result: HSP90 refold inh)
CN(CC(=O)Nc1ccc(F)c(F)c1F)C(=O)CN1C(=O)NC2(CCCC2)C1=O	none (no result: HSP90 refold inh)
Cc1ccc(-c2cc(C(=O)N/N=C/c3ccco3)[nH]n2)cc1	HSP90 refold inh 22 | HSP90 inh confirm 19 | luciferase ctr 24
Cc1noc(C)c1C(=O)OCC(=O)NC(=O)c1ccc(C(C)(C)C)cc1	none (no result: SENP7 block, SENP6 block, HSP90 refold inh, SENP8 block-2)
Cc1ccc(Nc2nc(-c3ccc(F)cc3)cs2)nc1	none
O=[N+]([O-])c1cccc(C=NNc2ccccc2)c1	none (no result: SENP7 block, SENP6 block, HSP90 refold inh, SENP8 block-2)
COc1ccc(C)cc1NC(=O)c1cc2c(s1)CCC2	none
COC1=C/C(=C/c2c(O)c(C#N)c3ccccn23)C=CC1=O	HSP90 refold inh 26 | HSP90 inh confirm inactive | luciferase ctr inactive
Cc1cc(NS(=O)(=O)c2ccc(NC(=O)C(C(C)C)N3C(=O)c4ccccc4C3=O)cc2)nc(C)n1 (stereo not drawn)	none
Cc1cc(Cl)c(S(=O)(=O)N2CCSCC2)cc1OCC(=O)NC1CCCCC1	none
CCOC(=O)C1CCN(c2nc(N)c3c(N)nc(SCC(=O)O)cc3c2C#N)CC1	none (no result: SENP7 block, SENP6 block, SENP8 block-2)
CC(=O)N1/C(=C/c2ccc(N(C)C)cc2)C(=O)c2ccccc21	HSP90 refold inh 18 (no result: SENP7 block, SENP6 block, SENP8 block-2) | HSP90 inh confirm inactive | luciferase ctr inactive
COc1ccc(OC)c(N(CC(=O)N2CCN(Cc3ccccc3)CC2)S(C)(=O)=O)c1	HSP90 refold inh 20 | HSP90 inh confirm inactive | luciferase ctr inactive
COCCCNS(=O)(=O)c1ccc(Oc2ncc(C(F)(F)F)cc2Cl)cc1	none
COc1cccc(Cc2n[nH]c(=S)n2Cc2ccco2)c1	none
C/C(=N\NC(=O)c1nn(C)c(C)c1Br)c1ccc(NC(=O)c2ccccc2F)cc1	none
C[n+]1c(/C=C/c2ccc3c(c2)OCO3)ccc2ccccc21	HSP90 refold inh 32 | HSP90 inh confirm 54 | luciferase ctr 55
COC(=O)c1ccc(NC(=O)c2sc3nc(-c4ccccc4)cn3c2C)cc1	HSP90 refold inh 21 | HSP90 inh confirm 18 | luciferase ctr inactive
O=C(NCCN1CCOCC1)c1ccc2c(c1)N(Cc1cccc(F)c1)C(=O)c1ccccc1S2	HSP90 refold inh 20 | HSP90 inh confirm inactive | luciferase ctr inactive
C/C(=N\NC(=O)Cc1ccc([N+](=O)[O-])cc1)c1cccnc1	none
O=C(NCCc1ccc(Cl)cc1)c1ccc2c(c1)OCCO2	HSP90 refold inh 18 | HSP90 inh confirm 27 | luciferase ctr 23
O=C(Nc1ccc(NC(=O)c2ccco2)cc1)c1ccco1	none
O=C(O)c1ccc(N/N=C/c2cc3ccccc3nc2Cl)cc1	HSP90 refold inh 28 | HSP90 inh confirm inactive | luciferase ctr inactive
S=C(N/N=C1\CCc2ccccc21)NC1CCCCC1	HSP90 refold inh 26 | HSP90 inh confirm 34 | luciferase ctr inactive
N#CCC(=O)N/N=C\c1cccc(OC/C=C/c2ccccc2)c1	HSP90 refold inh 21 | HSP90 inh confirm 26 | luciferase ctr inactive
O=C(NNC(=S)NC(=O)c1cccnc1)c1ccc(F)cc1	HSP90 refold inh 27.6 | HSP90 inh confirm inactive | luciferase ctr inactive
Cn1ncc(Cl)c1C(=O)Nc1ccc2c(c1)CCC2	none
CCC(=O)Nc1cccc(-c2cc3ccccc3oc2=O)c1	HSP90 refold inh 19 | HSP90 inh confirm 32 | luciferase ctr 19
CCCNC(=O)C1(C)CCCN(Cc2cc3ccccc3o2)C1 (stereo not drawn)	none (no result: SENP7 block, SENP6 block, HSP90 refold inh, SENP8 block-2)
O=C1CC(Sc2ncccc2C(=O)O)C(=O)N1 (stereo not drawn)	none
Cc1cc(C)n(Cc2cccc(F)c2)c(=O)c1C#N	none
CCc1cc(C)c(O)c(CC)n1	none
COc1ccc(Cl)cc1N=Cc1c(O)cc(C)oc1=O	none
CCCOc1ccc(/C=N/NC(=S)Nc2ccccc2[N+](=O)[O-])c(O)c1	HSP90 refold inh 75 (no result: SENP7 block, SENP6 block, SENP8 block-1, SENP8 block-2) | HSP90 inh confirm 75 | luciferase ctr 21
Cc1ccc2nc(NC(=O)CSCC(=O)OCC(=O)c3ccccc3)sc2c1	HSP90 refold inh 65.6 (no result: SENP7 block, SENP6 block, SENP8 block-2) | HSP90 inh confirm 78.5 | luciferase ctr inactive
CCSC1=NCCN1S(=O)(=O)c1ccccc1	none
Cn1c(=O)c2ccccc2n(Cc2ccccc2Cl)c1=O	HSP90 refold inh 28 | HSP90 inh confirm inactive | luciferase ctr inactive

Compound activity from PubChem BioAssay.
